# mIDH1 inhibitor: inhibitors of human mutant IDH1 R132H; O75874; IDH1-R132H enzyme, NADPH consumption, diaphorase/resazurin fluorescence; Potency, µM (top dose mostly 76.6 µM), usual class: inhibitors; hit rate 0.093% among 390,000; AID 602179; further: nearly all actives have a fitted effect of over 65% in size
# Target sequence (O75874 whole entry R132H, stated change not applied): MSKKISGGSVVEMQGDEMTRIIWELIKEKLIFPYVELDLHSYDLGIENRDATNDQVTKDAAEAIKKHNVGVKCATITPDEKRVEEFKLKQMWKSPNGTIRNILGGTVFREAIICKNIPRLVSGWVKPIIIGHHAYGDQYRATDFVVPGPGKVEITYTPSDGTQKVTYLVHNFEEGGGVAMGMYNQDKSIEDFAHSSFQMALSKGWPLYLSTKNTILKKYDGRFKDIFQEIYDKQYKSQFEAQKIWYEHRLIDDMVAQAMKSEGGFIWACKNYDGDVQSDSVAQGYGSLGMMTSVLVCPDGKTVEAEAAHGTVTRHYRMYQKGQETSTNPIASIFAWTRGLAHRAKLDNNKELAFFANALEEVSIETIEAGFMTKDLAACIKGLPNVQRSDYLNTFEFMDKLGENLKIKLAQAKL
#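 IDH1-R132H (0.5 ug/mL dispensed) in pH 7.5 Tris buffer was preincubated 30 min with compound, then given a substrate mix of 0.016 mM NADPH and 2 mM alpha-KG for 80 min at room temperature; remaining NADPH was read by diaphorase/resazurin fluorescence.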
# BRCA1 expr act: activators of BRCA1 expression; Potency, µM (series often up to 46.1 µM), usual class: activators; AID 624202; hit rate 1.1% among 380,000; MCF7-BRCA1-FFLuc reporter, luminescence, 48 h; response scale: scaled: vehicle 0%, 10 µM genistein 100%; further: nearly all actives have a fitted effect of over 80% in size
#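 48 h compound treatment of MCF7-BRCA1-FFLuc cells (phenol-red free MEM, 37 °C), then 15 min with luciferase substrate and luminescence imaging.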
# TrxR1 substrate: rat thioredoxin reductase 1 substrate activity; Potency, µM (series often up to 114 µM); O89049; purified TrxR1 substrate turnover, NADPH consumption readout; hit rate 0.01% among 390,000; further: nearly all actives have a fitted effect of over 50% in size
#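 Rat TrxR1, dispensed at 90 nM, was prereduced with 400 uM NADPH (final) for 5 min at ~22 deg C, then incubated with compound 15 min before 400 uM selenite. A first-read NADPH fluorescence drop versus no-compound background flagged substrates.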
# Giardia killer: Giardia lamblia killing. Giardia lamblia trophozoite viability. activity change, % at 7.66 µM, hits read low. AID 540267. hit rate 0.15% among 340,000; in the data active means activity change below about -80%; inconclusive means between about -30% and that limit;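 further: parasites exposed to compound for two days anaerobically before the ATP read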
#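 Trophozoite viability was measured as ATP-dependent luminescence, read 15-30 min after reagent addition. Before that, parasites at 100 cells/well were exposed to compounds for 48 h, anaerobically, at 37 deg C.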
# rTrxR1 inhibitor: blocks rat thioredoxin reductase 1 | O89049 | recombinant rTrxR1, NADPH fluorescence consumption, selenite substrate | Potency, µM (highest dose often 114 µM), actives largely listed as inhibitors | hit rate 1% among 390,000 | AID 588453; further: nearly all actives have a fitted effect of over 65% in size
#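 Rat TrxR1 (90 nM in the dispensed reagent) was pre-reduced with 400 uM NADPH for 5 min at room temperature, then incubated with compound for 15 min. After 400 uM selenite was added, NADPH fluorescence (Ex 340/Em 450 nm) was followed for 8 min.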
# IL2 activator: activates IL-2 in a cell-based reporter assay | activation, % (series mostly up to about 46 µM) | IL-2 activation reporter assay, cell-based qHTS; stimulated with anti-CD3/CD4/CD28 beads; in transgenic mouse T cells | hit rate 0.065% among 360,000; in the data active means activation above about 50%; inconclusive means mostly about 30% to 49%
#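 Unstimulated transgenic mouse T cells preincubated 60 min with compound, then stimulated with anti-CD3/anti-CD4-coated beads plus anti-CD28 for 18 h at 37 degrees C. IL-2 response read as EGFP and DsRed fluorescence by plate cytometry.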
# Numbers stand for hits; n = inactive; u = inconclusive; x = no result given; ! = a repeat was not active; [ ] = another dose, or the depositor's remark. A selection: hits, their analogues and other compounds. The true share with any hit is near 2.2%. Unless noted, the call rests on the fitted dose curve; in most records, active means well fitted curve in the direction sought with a large enough effect; inconclusive means small, poorly fitted or top-dose-only effect, or another doubt; inactive means no such curve, though single readings can be large; an effect the other way counts as inactive or inconclusive.
SMILES,mIDH1 inhibitor,BRCA1 expr act,TrxR1 substrate,Giardia killer,rTrxR1 inhibitor,IL2 activator
COCCN(CCOC)Cc1c(O)ccc2c1O/C(=C\c1ccco1)C2=O,n,n,n,n,79µM,n
O=C(CSc1nc2ccccc2c(=O)n1NC(=O)c1ccccc1)c1ccccc1,n,n,n,n,n,n
COc1ccc(NC(=O)/C(C#N)=C\c2ccc(OCc3ccc(C(=O)O)cc3)c(OC)c2)cc1,n,n,n,n,n,n
CCCCc1nc2cc(C(=O)N3CCCC3)ccc2o1,n,8.91µM,n,n,n,n
COC(=O)C1=C(C)NC(=O)NC1c1cn(-c2ccccc2)nc1-c1ccc(OC)c(Br)c1 (stereo not given),n,n,n,x,n,x
CCOC(=O)N1CCN(C(=O)Nc2sc3nc4n(c(=O)c3c2C)CCC(C)CC4)CC1 (stereo not given),n,n,n,n,28µM,n
COc1ccc(Cl)cc1NC(=O)Cn1cc(S(=O)(=O)Cc2cccc(Cl)c2)c2ccccc21,n,x,n,x,n,x
COC(=O)C(Cc1c[nH]c2ccccc12)NC(=O)c1ccc2nc[nH]c2c1 (stereo not given),n,10µM,n,n,n,n
COc1ccc(C(C[N+](=O)[O-])c2c(-c3ccccc3)cc3ccccn23)cc1OC (stereo not given),n,n,n,n,16µM,n
CNCCCOc1ccc2c(c1)CCC2,n,11µM,n,u,n,n
Cc1ccc(N2C(=O)CS(=O)(=O)C23C(=O)N(C)c2ccccc23)cc1F (stereo not given),n,n,n,x,n,x
O=C(NCc1ccco1)NC(=O)c1csc([N+](=O)[O-])c1,n,n,n,-82,n,n
COc1ccc(-c2cn(Cc3ccc(C(N)=O)cc3)c(-c3ccncc3)n2)cc1,n,4.5µM,n,n,n,n
Cc1ccc(NC(=O)c2nc(S(=O)(=O)Cc3ccc(F)cc3)ncc2Cl)cc1C,n,x,n,x,2.82µM,x
CCCCN(CC)C(=O)c1cc2c(=O)n3ccccc3nc2n1C,n,x,n,x,n,x
Cc1ccccc1OCC(=O)NCC(=O)OCc1cccc2ccccc12,x,n,n,n,n,x
CCC(=O)N1CCc2cc(Br)cc(S(=O)(=O)N3CCCC(C(=O)Nc4cc(C)ccc4OC)C3)c21 (stereo not given),n,n,n,x,89µM,x
CCOc1ccc(/C=C2/SC(=O)NC2=S)cc1,n,n,n,n,u,n
CCN(Cc1ccccc1)C(=O)CCc1nnc(CCCc2ccccc2)o1,n,11µM,n,n,n,n
Fc1ccc(/C=N/Nc2nccnc2Cl)cc1,n,10µM,n,n,n,n
COC(=O)c1ccc(NC(=O)CCn2cnnn2)c(C)c1,n,n,n,x,n,x
O=C(COC(=O)c1ccc(O)cc1)c1ccc2c(c1)OCCO2,n,10µM,n,n,n,n
OC(C[n+]1cccc(Br)c1)c1ccccc1 (stereo not given),x,n,n,x,n,x
O=C(Nc1cccnc1)c1ccc([N+](=O)[O-])o1,n,n,n,-86,n,n
c1cncc(-c2nnc(-c3cccs3)o2)c1,n,14µM,n,n,n,n
SMILES,mIDH1 inhibitor,BRCA1 expr act,TrxR1 substrate,Giardia killer,rTrxR1 inhibitor,IL2 activator
CCOc1ccc(N2C(=O)c3ccccc3C2O)cc1 (stereo not given),n,6.3µM,n,n,n,n
CCC(NC(C)C)C(O)c1ccc(O)c(O)c1 (stereo not given),n,n,n,n,u,n
COc1ccc(NC(=O)c2cc(C3CC3)nc3c2c(C)nn3-c2ccc(C)cc2)cc1OC,n,x,n,x,n,x
O=C(Cc1ccc(Br)cc1)c1ccc(O)cc1O,n,11.2µM,n,n,n,n
CN(Cc1ccco1)S(=O)(=O)c1nnc(NC(=O)c2ccccc2Cl)s1,n,n,n,n,25µM!,n
COc1ccc(/C=C/C(=O)NC(=S)N2CCN(c3ccccc3OC)CC2)cc1,n,4µM,n,n,n,n
Cc1ccccc1Nc1nc2ccccc2s1,n,3.5µM,n,n,n,n
COc1ccc(-c2nc(C#N)c(NCc3ccco3)o2)cc1,n,8.91µM,n,n,n,n
C1=C(c2ccccc2)Nc2nnnn2C1,n,n,n,n,79.4µM,n
O=C(N/N=C1\CCc2ccccc21)c1ccccc1O,n,n,n,u,n,n
C/C(=C\c1ccc(N)cc1)c1nc2ccccc2[nH]1,n,7.94µM,n,n,n,n
O=C(c1ccco1)N1CCCC(Nc2ccc3c(c2)OCCO3)C1 (stereo not given),n,8.9µM,n,n,n,n
CCOC(=O)c1c(-c2ccc(C)o2)csc1NC(=O)CN1CCN(CC)CC1,n,n,n,n,4.5µM,n
O=c1c2ccccc2cnn1-c1nc2ccccc2[nH]1,n,n,n,-91.5,n,n
O=C(Nc1ccccc1)C1=C(c2ccccc2)S(=O)(=O)CCS1(=O)=O,n,n,n,n,0.22µM,n
N#CC1=C(N)C(C#N)(C#N)C2(CCC3(CC2)OCCO3)C2CC3(CC=C12)OCCO3 (stereo not given),n,n,n,n,89µM,n
O=C(c1ccc([N+](=O)[O-])o1)N1CCCCCC1,n,n,n,-91,u,n
C(=C\c1ccnc2ccccc12)/c1ccc(N2CCNCC2)cc1,x,x,n,x,u,x
CCc1ccccc1NC(=O)CN1CCCN(Cc2cc(C)ccc2C)S1(=O)=O,n,x,n,x,n,x
Cn1cc(C(=O)NCc2ccccc2Cl)c(=O)c2cc(S(=O)(=O)N3CCCCCC3)ccc21,n,x,n,x,n,x
O=C(/C=C/c1ccc([N+](=O)[O-])cc1)Nc1ncc([N+](=O)[O-])s1,n,u,n,-82.4,n,n
N#C/C(=C/c1ccc(OCc2ccc(C(=O)O)cc2)cc1)C(=O)Nc1ccccc1,n,n,n,n,n,n
Cn1ccsc1=NC(=O)c1ccc(S(=O)(=O)C(F)F)cc1,n,12.6µM,n,n,n,n
CCOC(=O)C1=C(COC(=O)/C=C/c2ccc(C)o2)NC(=O)NC1C (stereo not given),n,n,n,n,50.1µM,n
Cn1cccc1/C=C1\SC(=O)N(c2ccccc2)C1=O,n,u,n,n,n,250
Cc1ccc(-c2nc(C#N)c(NCc3ccco3)o2)cc1,n,u,n,n,n,n
CCCN1CNc2c(c(=O)[nH]c(=S)n2CCc2ccccc2OC)C1,x,n,n,n,n,x
CN(C)c1ccc(-c2nc3cnccn3c2Nc2ccc3c(c2)OCCO3)cc1,n,n,n,n,n,n

# Assay outcomes: PubChem, National Center for Advancing Translational Sciences (NCATS)
